A selection: hits, their analogues and other compounds. The true share with any hit is near 3.3%.
Sm TGR block: inhibitors of Schistosoma mansoni thioredoxin glutathione reductase. purified TGR, DTNB reduction, TNB absorbance 405 nm. Potency, µM (titrated, usually from 114 µM), inactives show top-dose activity change, negative = inhibition, hits mostly inhibitors. 360,000 tested, 3% active; further: nearly all actives have a fitted effect of over 60% in size
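First, TGR (20 nM dispensed) and NADPH were mixed with compound. Second, a 15 min room-temperature incubation followed. Third, further NADPH and then DTNB were added to start the reaction. Finally, TNB absorbance was monitored kinetically.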
AmpC inh no detg: blocks E. coli AmpC beta-lactamase in detergent-free assay | P00811 | AmpC nitrocefin hydrolysis, absorbance 480 nm, 0.0001% Triton | Potency, µM (series often up to 57.1 µM), inactives show top-dose activity change, negative = inhibition, usual class: inhibitors | 330,000 tested, 0.52% active | AID 485341;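 further: plate controls were no compound for no effect and no enzyme for full effect; nearly all actives have a fitted effect of over 20% in size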
Target sequence (P00811 whole entry, looked up): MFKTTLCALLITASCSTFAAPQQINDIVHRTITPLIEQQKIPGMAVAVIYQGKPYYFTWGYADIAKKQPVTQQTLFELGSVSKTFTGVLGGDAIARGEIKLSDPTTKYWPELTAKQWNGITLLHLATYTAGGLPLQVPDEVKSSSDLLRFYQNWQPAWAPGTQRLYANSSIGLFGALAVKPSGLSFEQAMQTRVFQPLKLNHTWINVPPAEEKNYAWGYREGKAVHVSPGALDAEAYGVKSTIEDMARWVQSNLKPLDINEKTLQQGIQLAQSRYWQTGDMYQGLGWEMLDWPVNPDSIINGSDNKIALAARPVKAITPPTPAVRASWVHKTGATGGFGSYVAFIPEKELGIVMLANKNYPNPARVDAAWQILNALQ
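AmpC (5.3 nM in the dispensed reagent) in 20 mM phosphate pH 7.0 with 0.01% (detergent screen) or 0.0001% Triton X-100 was preincubated with compounds for 15 min at room temperature. Nitrocefin was then added from an 800 uM solution, and hydrolysis was followed at 480 nm.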
AmpC inh detg: AmpC beta-lactamase inhibition with detergent present; P00811; AmpC hydrolysis of nitrocefin, absorbance 480 nm, 0.01% Triton; Potency, µM (titrated, usually from 114 µM), inactives show at the highest dose activity change, negative = inhibition, hits mostly inhibitors; 370,000 tested, 0.041% active; AID 485294;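 further: 0% = no-compound wells and -100% = no-enzyme wells; nearly all actives have a fitted effect of over 25% in size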
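20 mM phosphate pH 7.0 + 0.01% (detergent screen) or 0.0001% Triton X-100; 5.3 nM AmpC reagent; cpd preinc 15 min RT; nitrocefin (800 uM stock) to start; A480 q20 s × 4 min; Activity was normalised to no-enzyme and no-compound control wells.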
Numbers without * were called inactive; ? = inconclusive; nt = not tested or not shown. The call rests on the fitted dose curve; in most records, active means well fitted curve in the direction sought with a large enough effect; inconclusive means small, poorly fitted or top-dose-only effect, or another doubt; inactive means no such curve, though single readings can be large; an effect the other way counts as inactive or inconclusive. Unless noted, on the % scale 0 is the no-effect control and ±100 the full control effect; potency means the concentration at half of the fitted maximal effect.

SMILES	Sm TGR block	AmpC inh no detg	AmpC inh detg
Cc1ccn2cc(CNC(=O)c3cccs3)nc2c1	-1%	3.5µM*	?
CC(O)CN=c1cc(-c2ccccc2)oc2ccc(Cl)cc12 (stereo not drawn)	-21%	-26%	?
CC(OC(=O)/C=C/c1ccco1)C(=O)Nc1cccc([N+](=O)[O-])c1 (stereo not drawn)	?	-28%	5%
COc1ccccc1N1CCN(C(=O)c2c(C)noc2C)CC1	3%	-5%	-13%
CCc1nnc(NS(=O)(=O)c2ccc(NC(=O)/C=C/C(=O)O)cc2)s1	5.6µM*	-7%	-7%
Cc1ccccc1Nc1c2c(nc3nncn13)CCC2	?	nt	10%
COc1ccc(CC(=O)NCC(c2cccs2)S(=O)(=O)c2ccc(Cl)cc2)cc1 (stereo not drawn)	11µM*	nt	-1%
Cc1cccc(NC(=O)C(=O)NCC(c2ccc3c(c2)OCO3)N2CCN(c3ccccc3)CC2)c1 (stereo not drawn)	17%	nt	3%
CCOc1ccc(/C=C/c2nc(C#N)c(NC3CCCCC3)o2)cc1	0%	nt	3%
CCN(CC)CCN1C(=O)C(O)=C(C(=O)c2cccs2)C1c1ccc(C)o1 (stereo not drawn)	28µM*	-11%	3%
O=C1CC(N2CCC(c3nc4ccccc4s3)CC2)C(=O)N1 (stereo not drawn)	-16%	-16%	?
Cc1ccc(Nc2nc(-c3ccc(C)cc3)c(CC(=O)O)s2)cc1	?	-30%	-1%
Oc1ccc2ccccc2c1CNc1ccc(Br)cc1	0.63µM*	?	-7%
Cc1ccc(NC(=S)Nc2ccc3cn[nH]c3c2)cc1	-14%	-19%	-4%
CN(Cc1ccccc1)S(=O)(=O)c1nnc(NC(=O)c2cccc(Cl)c2)s1	-22%	nt	22%
CCOc1ccc(S(=O)(=O)Nc2ccc(C(=O)NCC(c3ccco3)N3CCCCC3)cc2)cc1 (stereo not drawn)	1%	-5%	?
CCc1ccc2occ(CC(=O)NCc3ccccc3)c2c1	-3%	nt	2%
CN(C)CC/C=C1\c2ccccc2Sc2ccc(Cl)cc21	-7%	52%	?
Brc1ccc(-c2ccc(CNCCSc3nnnn3-c3ccccc3)o2)cc1	18µM*	nt	18%
C(=N\Nc1ccccc1)/c1ccc(N2CCOCC2)cc1	-20%	-26%	-1%
CCOC(=O)CC(=O)CSc1ccc2nnc(-c3cccc(F)c3)n2n1	-6%	-5%	?
Cc1ccc(NC(=O)N(Cc2c[nH]c3ccccc23)C2CCCCCC2)cc1C	1%	nt	-8%
O=C(/C=C/c1ccccc1)Nc1nc(-c2cccs2)ns1	11%	nt	20%
O=C1C=CC(=O)N1Cc1ccccc1	?	-26%	-10%
CC(C(=O)NCCN1C(=O)S/C(=C\c2cccnc2)C1=O)N1C(=O)c2ccccc2C1=O (stereo not drawn)	4%	-18%	3%
SMILES	Sm TGR block	AmpC inh no detg	AmpC inh detg
CCN(CC)c1ccc2c(O)cc(=O)oc2c1	3%	25µM*	?
Cc1cccc(CS(=O)(=O)c2ncc(Cl)c(C(=O)NCc3ccccc3)n2)c1	7.9µM*	-28%	0%
CCCc1nnc(NC(=O)c2nc(S(=O)(=O)Cc3cccc(C)c3)ncc2Cl)s1	35µM*	-18%	-2%
Clc1cc(NCc2cccs2)ccc1N1CCOCC1	45µM*	-12%	-1%
c1ccc(CNc2c3c(nc4ncnn24)CCCC3)nc1	-25%	-7%	7%
COc1ccc(C(=O)NCC(c2ccc3c(c2)OCO3)N2CCOCC2)cc1OC (stereo not drawn)	?	nt	1%
COc1cc(NC(=O)CCCOc2cc(=O)n(C)c3ccccc23)cc(OC)c1OC	-8%	nt	-8%
Cc1nc(-c2ccc(C)c(N3CCN(C(=O)Nc4cccc(Cl)c4C)CC3)c2)no1	3%	nt	5%
Cc1nn(Cc2ccc(Cl)cc2)c(C)c1NC(=O)c1cc(-c2ccco2)on1	?	9%	2%
COc1ccc(CCNC(=O)c2cnc3ccc(C)cn3c2=O)cc1	8%	nt	21%
O=C(CCC(=O)c1ccc(F)cc1)OCc1nnc(-c2ccc([N+](=O)[O-])cc2)o1	20µM*	-21%	?
FC(F)(F)c1ccc(C2[C@H]3CN(Cc4ccc(-c5ccccc5)cc4)[C@H](c4ccccc4)C34CC2(c2ccccc2)C4)cc1 (stereo partly drawn)	50µM*	-36%	-3%
N/C(=N\OC(=O)c1ccc(Cl)cc1Cl)c1ccc(Cl)cc1	-2%	-26%	-6%
CCN1CCN(C(c2cccc(Cl)c2)c2c(O)cc(C)n(CCOC)c2=O)CC1 (stereo not drawn)	5.6µM*	nt	1%
CCN1C(=O)[C@H]2[C@@H](c3ccc(-c4ccc(Cl)c(Cl)c4)c(OC)c3)N[C@@](C)(C(=O)OC)[C@H]2C1=O	40µM*	32%	?
O=C(CCc1nnc(C2CCCCC2)o1)N1CCN(C2CCCCC2)CC1	56µM*	-22%	-6%
COc1ccc(CCNC(=O)c2ccc3c(c2)CCN3S(C)(=O)=O)cc1	4%	nt	24%
CCc1ccc2nc(N(Cc3cccnc3)C(=O)Cc3ccccc3)sc2c1	3%	nt	-3%
CN(C[C@H](Cc1ccccc1)N(C[C@H](Cc1cccc2ccccc12)N(CCc1ccccc1)N=O)N=O)N=O	35µM*	-10%	0%
O=C(CCN1C(=O)/C(=C/c2cccs2)SC1=S)Nc1ccc(O)cc1	-8%	?	-15%
S=C(Nc1ccc2nc(-c3ccccn3)c(-c3ccccn3)nc2c1)N1CCCCC1	-1%	42%	0%
CCN1CCN(C(=O)c2cnn(-c3cccc(C)c3)c2C2CCN(C(=O)OC(C)(C)C)CC2)CC1	4%	nt	15%
COc1ccccc1N1CCN(C(=O)c2cc3c(=O)n(Cc4ccco4)ccc3nc2C)CC1	14µM*	nt	15%
Cc1ccc(-n2c(=O)c3c(c4cc(C)ccc4n3C)n(CC(=O)Nc3c(C)cccc3C)c2=O)cc1	-5%	nt	0%
COc1ccc(Nc2ccc(Nc3ccc(OC)cc3)nn2)cc1	-7%	-30%	-3%
SMILES	Sm TGR block	AmpC inh no detg	AmpC inh detg
N#C/C(=C\c1ccc(Br)cc1)c1nc(-c2cc3cc(Br)ccc3oc2=O)cs1	-8%	nt	2%
O=C(NC1CCSc2ccccc21)c1ccc(F)c(S(=O)(=O)N2CCOCC2)c1 (stereo not drawn)	40µM*	108%	-5%
COc1ccc(C2Nc3ccccc3C(=O)N2Cc2ccco2)cc1CN1C(=O)c2ccccc2C1=O (stereo not drawn)	?	2%	?
Cc1cccc(N2CC(C(=O)Nc3nnc(SCC(=O)Nc4nccs4)s3)CC2=O)c1 (stereo not drawn)	-16%	-31%	?
COc1cc(NC(=O)CN2C(=O)NC(C)(CC(C)C)C2=O)cc(OC)c1 (stereo not drawn)	2%	0.89µM*	2%
CCCc1cc(=O)n2[nH]c(NCc3ccccc3OC)nc2n1	-1%	nt	2%
Cc1cc(=O)[nH]c(SCC(=O)O)c1C#N	0%	-12%	2%
O=c1[nH]c2ccc(NC(=S)NCc3ccccc3)cc2[nH]1	8.9µM*	-14%	?
Nc1nonc1C(=O)N/N=C/c1ccc(Br)o1	13%	-6%	5%
Cc1nc2ccn(Cc3ccco3)c(=O)c2cc1C(=O)N1CCN(c2ccccc2)CC1	-8%	nt	-2%

Bioassay records deposited in PubChem by National Center for Advancing Translational Sciences (NCATS).
